# According to PubChem BioAssay (Tox21):
# Results filed as inconclusive are left out. Activity calls are given as the source filed them. Unless noted, calls follow the shape of the full dose curve.
# Assay: qHTS assay to identify small molecule antagonists of the vitamin D receptor (VDR) signaling pathway - cell viability counter screen (AID 743225; active = well fitted cell-killing curve with a large enough effect in the repeat runs; also: nearly all actives have a fitted effect of over 50% in size)
# Settings: VDR-bla HEK293T viability, CellTiter-Glo luminescence, 16 h; series mostly up to 61 µM; viability change, negative = cytotoxic: at the top concentration
# Summary of the method: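 Same-well multiplex: following 16 h treatment of HEK 293T cells carrying a UAS-driven beta-lactamase reporter with compound and agonist (3 nM final), and a 2 h FRET substrate step, CellTiter-Glo was added and luminescence read after 30 min.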
# % is scaled to controls: 0 for no effect and ±100 for the full control effect.
row,Structure (SMILES),"viability change, negative = cytotoxic"
1,C=Cc1ccccc1,4.51% (inactive)
2,COc1cc(Cl)ccc1Cl,19.6% [at 78.8 µM] (inactive)
3,Cc1ccsc1C(=CCCN1CCC[C@@H](C(=O)O)C1)c1sccc1C,24% (inactive)
4,N#CSCC(=O)O,5.49% (inactive)
5,CC1(C)C(=O)N(Cl)C(=O)N1Br,9.15% (inactive)
6,CC(C)Nc1nc(N)nc(Cl)n1,-0.417% (inactive)
7,CC(C)S,11.4% [at 78.8 µM] (inactive)
8,COc1cc(C)ccc1C(C)C,2.46% (inactive)
9,C=C(C)C(=O)OCCOP(=O)(O)O,6.93% [at 78.8 µM] (inactive)

# Assay: qHTS assay to identify small molecule agonists of the NFkB signaling pathway (AID 1159509; active = well fitted curve in the direction sought with a large enough effect in the signal ratio in the repeat runs, not every such curve was filed as active; the % refers to the signal ratio)
# Settings: NFkB-bla ME-180 cells, beta-lactamase FRET ratio, 5 h; series mostly up to 61 µM; activation: at the top concentration
# Summary of the method: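 Pathway activation was measured in ME-180 cells stably expressing beta-lactamase under NF-kB response element control. Substrate cleavage was read as the 460/530 nm emission shift after 5 hr compound incubation.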
row,Structure (SMILES),activation
1,O=C(CCCl)NCc1ccccc1,0.442% (inactive)
2,O=C(O[C@@H](C(=O)O)[C@@H](OC(=O)c1ccccc1)C(=O)O)c1ccccc1,-0.33% [at 78.8 µM] (inactive)
3,Nc1cccc(S(=O)(=O)O)c1,0.0492% (inactive)
4,CCOC(=O)c1ccccc1O,0.02% (inactive)
5,CCCOCCC,0% (inactive)
6,CC1(C)S[C@@H]2[C@H](NC(=O)C(C(=O)O)c3ccccc3)C(=O)N2[C@H]1C(=O)O (stereo not given in full),0.112% (inactive)
7,Cc1cc(NS(=O)(=O)c2ccc(N)cc2)nc(C)n1,-0.077% (inactive)
8,Cc1ccc(C)c(N)c1,-0.0924% (inactive)
9,Cc1cc(S(=O)(=O)O)c(N)cc1Cl,0.404% [at 78.8 µM] (inactive)
10,Cc1nnc(SCC2=C(C(=O)O)N3C(=O)[C@@H](NC(=O)Cn4cnnn4)[C@H]3SC2)s1,-0.553% (inactive)
11,CC(C)(C)C1CCCCC1=O (stereo not given),-0.114% (inactive)
12,CCCC(CCC)(C(=O)OCC)C(=O)OCC,-0.648% (inactive)
13,CC(CNC1CCCCC1)OC(=O)c1ccccc1 (stereo not given),-0.356% (inactive)
14,CCOc1ccc(OCC)c(Cl)c1,0.303% (inactive)
15,O=C(O)[C@@H]1CSCN1,0.127% (inactive)
16,CC1=C(O)C(=O)OC1C (stereo not given),-0.357% (inactive)
17,Cc1ncc(CO)c(CN)c1O,-0.11% (inactive)
18,O=S(=O)(O)C(F)(F)F,0.107% (inactive)
19,CN1CCN(c2c(F)cc3c(=O)c(C(=O)O)cn(CCF)c3c2F)CC1,-0.0614% (inactive)

row,Structure (SMILES),activation
1,O=C(O)c1cccc(Cl)c1Cl,0.0122% (inactive)
2,Cc1ccc([N+](=O)[O-])cc1Cl,0.493% [at 78.8 µM] (inactive)
3,NCCCN1CCN(CCCN)CC1,0.0393% (inactive)
4,FC(F)(F)c1ccccc1,-1.21% (inactive)
5,COC(=O)N[C@H](C(=O)N[C@@H](Cc1ccccc1)[C@@H](O)CN(Cc1ccc(-c2ccccn2)cc1)NC(=O)[C@@H](NC(=O)OC)C(C)(C)C)C(C)(C)C,-0.589% (inactive)
6,OCCN1CCN(CCO)CC1,0.247% [at 78.8 µM] (inactive)
7,CCCCN1C[C@H](O)[C@@H](O)[C@H](O)[C@H]1CO,-0.147% (inactive)
8,O=CCCc1ccccc1,-0.431% (inactive)
9,CCN[C@H]1CN(CCCOC)S(=O)(=O)c2sc(S(N)(=O)=O)cc21,-1.03% (inactive)
10,C=Cc1ccccc1,0.0919% (inactive)
11,COc1cc(Cl)ccc1Cl,0.587% [at 78.8 µM] (inactive)
12,Cc1ccsc1C(=CCCN1CCC[C@@H](C(=O)O)C1)c1sccc1C,0.739% (inactive)
13,N#CSCC(=O)O,-0.0873% (inactive)
14,CC1(C)C(=O)N(Cl)C(=O)N1Br,0.108% (inactive)
15,CC(C)Nc1nc(N)nc(Cl)n1,0.0077% (inactive)
16,CC(C)S,-0.0028% [at 78.8 µM] (inactive)
17,COc1cc(C)ccc1C(C)C,0.107% (inactive)
18,CCC1(C)NC(=O)NC1=O (stereo not given),-0.686% (inactive)
19,C=C(C)C(=O)OCCOP(=O)(O)O,0.0214% [at 78.8 µM] (inactive)

# Assay: qHTS assay to identify small molecule agonists of the NFkB signaling pathway - cell viability counter screen (AID 1159515); also: nearly all actives have a fitted effect of over 55% in size
# Settings: NFkB-bla ME-180 viability, CellTiter-Glo luminescence, 5 h; series mostly up to 61 µM; activity, negative = cytotoxic: at the top concentration
# Summary of the method: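 Cells are seeded (2,000 NFkB-bla ME-180 per well), rested overnight, and dosed with DMSO-dissolved compounds for 5 hr at 37 C. Viability is then read by CellTiter-Glo luminescence after 30 min at room temperature.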
row,Structure (SMILES),"activity, negative = cytotoxic"
1,O=C(CCCl)NCc1ccccc1,-1.22% (inactive)
2,O=C(O[C@@H](C(=O)O)[C@@H](OC(=O)c1ccccc1)C(=O)O)c1ccccc1,10.8% [at 78.8 µM] (inactive)
3,Nc1cccc(S(=O)(=O)O)c1,-4.27% (inactive)
4,CCOC(=O)c1ccccc1O,0.646% (inactive)
5,CCCOCCC,10.6% (inactive)
6,CC1(C)S[C@@H]2[C@H](NC(=O)C(C(=O)O)c3ccccc3)C(=O)N2[C@H]1C(=O)O (stereo not given in full),-0.627% (inactive)
7,Cc1cc(NS(=O)(=O)c2ccc(N)cc2)nc(C)n1,5.58% (inactive)
8,Cc1ccc(C)c(N)c1,-0.103% (inactive)
9,Cc1cc(S(=O)(=O)O)c(N)cc1Cl,-13.9% [at 78.8 µM] (inactive)
10,Cc1nnc(SCC2=C(C(=O)O)N3C(=O)[C@@H](NC(=O)Cn4cnnn4)[C@H]3SC2)s1,2.76% (inactive)
11,CC(C)(C)C1CCCCC1=O (stereo not given),-5.15% (inactive)
12,CCCC(CCC)(C(=O)OCC)C(=O)OCC,11.7% (inactive)
13,CC(CNC1CCCCC1)OC(=O)c1ccccc1 (stereo not given),-13.3% (inactive)
14,CCOc1ccc(OCC)c(Cl)c1,-0.432% (inactive)
15,O=C(O)[C@@H]1CSCN1,0.222% (inactive)
16,CC1=C(O)C(=O)OC1C (stereo not given),7.79% (inactive)
17,Cc1ncc(CO)c(CN)c1O,0.4% (inactive)
18,O=S(=O)(O)C(F)(F)F,-8.47% (inactive)
19,CN1CCN(c2c(F)cc3c(=O)c(C(=O)O)cn(CCF)c3c2F)CC1,9.47% (inactive)

row,Structure (SMILES),"activity, negative = cytotoxic"
1,O=C(O)c1cccc(Cl)c1Cl,-16.9% (inactive)
2,Cc1ccc([N+](=O)[O-])cc1Cl,13.7% [at 78.8 µM] (inactive)
3,NCCCN1CCN(CCCN)CC1,10.2% (inactive)
4,FC(F)(F)c1ccccc1,-12.2% (inactive)
5,COC(=O)N[C@H](C(=O)N[C@@H](Cc1ccccc1)[C@@H](O)CN(Cc1ccc(-c2ccccn2)cc1)NC(=O)[C@@H](NC(=O)OC)C(C)(C)C)C(C)(C)C,0.934% (inactive)
6,OCCN1CCN(CCO)CC1,4.91% [at 78.8 µM] (inactive)
7,CCCCN1C[C@H](O)[C@@H](O)[C@H](O)[C@H]1CO,-13.2% (inactive)
8,O=CCCc1ccccc1,1.46% (inactive)
9,CCN[C@H]1CN(CCCOC)S(=O)(=O)c2sc(S(N)(=O)=O)cc21,-10.4% (inactive)
10,C=Cc1ccccc1,5.21% (inactive)
11,COc1cc(Cl)ccc1Cl,8.21% [at 78.8 µM] (inactive)
12,Cc1ccsc1C(=CCCN1CCC[C@@H](C(=O)O)C1)c1sccc1C,-0.225% (inactive)
13,N#CSCC(=O)O,13.2% (inactive)
14,CC1(C)C(=O)N(Cl)C(=O)N1Br,-5.23% (inactive)
15,CC(C)Nc1nc(N)nc(Cl)n1,9.14% (inactive)
16,CC(C)S,-2.4% [at 78.8 µM] (inactive)
17,COc1cc(C)ccc1C(C)C,6.6% (inactive)
18,CCC1(C)NC(=O)NC1=O (stereo not given),0.715% (inactive)
19,C=C(C)C(=O)OCCOP(=O)(O)O,7.53% [at 78.8 µM] (inactive)
